High-throughput results as filed in PubChem BioAssay.
Compounds with a hit are over-represented: about 2.8% of the library has one in this group of screens.
WRN inhibitor: qHTS for Inhibitors of WRN Helicase; Potency, µM (series often up to 114 µM), for the others: at the top dose activity change, negative = inhibition, usual class: inhibitors; WRN helicase unwinding, fluorescent forked duplex, kinetic; Bifunctional 3'-5' exonuclease/ATP-dependent helicase WRN (Homo sapiens), Q14191; 360,000 compounds, 0.46% hits; also: potency is read from the fitted curve at half-maximal effect; % is scaled to controls: 0 for no effect and ±100 for the full control effect; nearly all actives have a fitted effect of over 55% in size
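Screening of the MLSMR collection measured strand separation of a quenched forked DNA duplex (100 nM) by 20 nM WRN with 2 mM ATP, all final. Compounds were preincubated with enzyme 15 min at room temperature.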
Pol kappa inh: qHTS for Inhibitors of Polymerase Kappa | DNA polymerase kappa (Homo sapiens), Q9UBT6 | purified Pol kappa, fluorescent DNA synthesis assay, 10 min | Potency, µM (highest dose often 107 µM), for the others: at the highest dose activity, negative = inhibition, usual class: inhibitors | 400,000 compounds, 0.53% hits; also: potency is read from the fitted curve at half-maximal effect; % is scaled to controls: 0 for no effect and ±100 for the full control effect
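10 nM Pol kappa preincubated 15 min at room temperature with compounds, then reaction started with substrate at 50 nM final. Fluorescence read kinetically at 0 and 10 min; buffer-only wells served as negative control.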
PI5P4K alpha inh: qHTS for Inhibitors of phosphatidylinositol 5-phosphate 4-kinase (PI5P4K). Phosphatidylinositol 5-phosphate 4-kinase type-2 alpha (Homo sapiens), P48426. PI5P4Kalpha enzyme, ADP-Glo luminescence, 60 min; hits give low values. max response, %. 330,000 compounds, 1.2% hits. AID 652105, 2013; active = max response of -50% or lower; inconclusive = between -30% and -50%; inactive = -30% or higher; also: value at the top dose of about 77 µM; % is scaled to controls: 0 for no effect and ±100 for the full control effect
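Enzyme plus substrate dispensed, test compounds pinned in, then ATP (5 microM final) added. After 60 min at RT, ADP-Glo reagent 1 for 45 min and reagent 2 for 30 min preceded luminescence imaging.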
Pol eta inh: qHTS for Inhibitors of Polymerase Eta. recombinant Pol eta, fluorescent DNA replication assay. Potency, µM (doses to about 114 µM), inactives show top-dose activity change, negative = inhibition, usual class: inhibitors. 390,000 compounds, 1.2% hits. AID 588591, 2011; also: potency is read from the fitted curve at half-maximal effect; % is scaled to controls: 0 for no effect and ±100 for the full control effect
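Pol eta (10 nM) was preincubated with compounds for 15 min at room temperature, after which fluorescent replication substrate (50 nM final) was added to start the reaction. Fluorescence was read kinetically at 0 and 10 min.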
POLB inh: qHTS Assay for Inhibitors of DNA Polymerase Beta; P06746; Pol beta primer extension/strand displacement, fluorescence kinetic; Potency, µM (highest dose often 114 µM), inactives show top-dose activity change, negative = inhibition, usual class: inhibitors; 340,000 compounds, 1.3% hits; also: potency is read from the fitted curve at half-maximal effect; % is scaled to controls: 0 for no effect and ±100 for the full control effect
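Preincubation: enzyme (10 nM) with compound, 15 min, RT. Reaction: substrate added to 50 nM final. Reads: 0 and 10 min. Analysis: normalized, Hill fit.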
Pol iota inh: qHTS for Inhibitors of Polymerase Iota. Pol iota fluorescent replication assay, 10 min. Potency, µM (top dose mostly 115 µM), for inactives: top-dose activity, negative = inhibition, usual class: inhibitors. 390,000 compounds, 1% hits. AID 588590, 2011; also: potency is read from the fitted curve at half-maximal effect
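Fluorescent replication assay read twice, at 0 min and 10 min after adding 50 nM (final) substrate. Enzyme (10 nM) and compounds were first incubated 15 min at room temperature; enzyme-free buffer wells were negative controls.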
TbPGK inh: qHTS for inhibitors of Phosphogylcerate Kinase: Hit Validation Screen; shares compounds with Pol kappa inh; TbPGK coupled GAPDH assay, Kinase-Glo luminescence; Potency, µM (doses to about 57.5 µM), inactives show top-dose activity change, negative = inhibition, actives largely listed as inhibitors; 500 compounds, 79% hits; AID 686980, 2013; also: potency is read from the fitted curve at half-maximal effect; % is scaled to controls: 0 for no effect and ±100 for the full control effect; nearly all actives have a fitted effect of over 65% in size
Pol iota confirm: qHTS for Inhibitors of Polymerase Iota: Confirmatory Assay for Cherry-picked Compounds; shares compounds with Pol kappa inh; Pol iota primer extension, TAMRA/BHQ fluorescence; Potency, µM, actives largely listed as inhibitors; 1,500 compounds, 77% hits; AID 720496, 2013; also: potency is read from the fitted curve at half-maximal effect
* hit, by the source's call; ? = inconclusive; . = not tested or not shown; [ ] = dose if it differs, or a comment. Unless noted, calls follow the shape of the dose curve; as a rule, active = well fitted curve in the direction sought with a large enough effect; inconclusive = small, poorly fitted or top-dose-only effect, or another doubt; inactive = no such curve, though single readings can be large; an effect the other way counts as inactive or inconclusive.

SMILES	WRN inhibitor	Pol kappa inh	PI5P4K alpha inh	Pol eta inh	POLB inh	Pol iota inh	Pol iota confirm	others
COc1ccc2[nH]c3c(C)c4ccncc4c(C)c3c2c1	?	50.1µM*	?	?	1.26µM*	3.55µM*	7.52*
Cc1ccc(S(=O)(=O)Nc2ccc(O)c(Sc3ncn[nH]3)c2)cc1	-1.0%	-1.2%	4.5	-18.2%	-1.8%	18.3%	.
CCOc1ccc(/C=C/c2[nH]c(=O)[nH]c(=O)c2[N+](=O)[O-])cc1	-14.6%	0.5%	?	?	16.6%	14.8%	.
O=C(Cn1c(SCc2ccccc2F)nc2ccncc21)Nc1ccccc1C(F)(F)F	.	-7.4%	.	-2.0%	-0.4%	?	.
CCCSc1oc(-c2ccco2)nc1S(=O)(=O)c1ccc(Cl)cc1	.	-17.6%	.	-5.1%	-19.4%	?	.
COc1cccc(/C=N/Nc2ncccc2[N+](=O)[O-])c1OC	-4.7%	-9.5%	-23.8	-8.3%	-22.5%	37.9%	.	TbPGK inh=16.3µM*
COc1cc2c(NC3CCN(C)CC3)nc(N3CCCN(C)CC3)nc2cc1OCCCN(C)C	.	-37.3%	.	.	.	?	.
O=C(O)C1OC(Oc2c(-c3ccc(O)c(O)c3)oc3cc(O)cc(O)c3c2=O)C(O)C(O)C1O (stereo unspecified)	?	14.1µM*	?	6.31µM*	8.91µM*	22.4µM*	.	TbPGK inh=10.3µM*
COc1ccc(C(C[N+](=O)[O-])c2c(C)[nH]n(-c3ccccc3)c2=O)cc1 (stereo unspecified)	?	-10.4%	1.3	-12.7%	-2.0%	1.58µM*	67*
Oc1c(C=C2N=c3ccccc3=N2)sc(=S)n1-c1ccccc1	2.9%	0.4%	-6.2	-15.5%	35.8%	29.9%	.
Cc1cccc(OCC(=O)NCCCNC(=O)c2ccco2)c1	13.7%	4.5%	2.2	-5.8%	5.7%	10.1%	.
Oc1ccc(/C=N/Nc2nc(-c3cccnc3)nc3ccccc23)c(O)c1	-30.8%	-10.0%	-27.3	-2.8%	?	?	.
Cc1ccc(C)c(S(=O)(=O)N2CCN(C(=O)[C@H](Cc3ccccc3)NC(=O)c3ccco3)CC2)c1	-2.2%	-5.2%	1.1	-3.1%	.	6.1%	.
CCOC(=O)c1cnc2ccc(OC(F)(F)F)cc2c1Nc1ccccc1C(=O)O	.	2.1%	.	-13.7%	20.8%	1.4%	.	TbPGK inh=-17.4%
O=C(O)C1OC(Oc2cc3oc(-c4ccccc4)cc(=O)c3c(O)c2O)C(O)C(O)C1O (stereo unspecified)	5.8%	79.4µM*	-20.1	-15.6%	50.1µM*	10µM*	21.2*
O=C(O)CCCNC(=O)/C=C/c1ccco1	-29.6%	50.1µM*	-4.3	3.98µM*	2.82µM*	?	.	TbPGK inh=?
COc1ccc(C2(c3ccc(OC)cc3)NC(=O)NC2=O)cc1	-5.0%	-0.6%	10.0	-7.9%	5.2%	73.1%	.
N#CC(C#N)=C(N)/C(C#N)=C/c1cc(O)c(O)c(O)c1	?	0.794µM*	-67.4*	?	.	?	47.4*
Cc1ccc(-c2nc(-c3ccccn3)no2)cc1	-1.1%	-5.8%	?	-7.2%	10.2%	6.7%	.	TbPGK inh=14.6µM*
COc1ccc(C)cc1S(=O)(=O)Nc1cccc(-c2ccc(N3CCCC3)nn2)c1	.	-9.3%[60.1 µM]	.	-19.9%	-4.5%	37.2%	.
COc1ccc(C(=O)O/N=C(\N)c2ccccc2)cc1	-5.3%	-3.1%	?	-16.4%	2.6%	51.5%	.	TbPGK inh=8.19µM*
